Measured values taken from PubChem BioAssay AID449728 (The Scripps Research Institute Molecular Screening Center, 2010).
Hit rate of the full screen: of about 330,000 compounds, about 900 (0.27%) were called active.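 How the source made its calls: active means inhibition above the campaign's mean inhibition across all tested compounds plus 3 SD (cut at about 9.9% in these data); inactive means the rest.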 This excerpt belongs to a sample that is enriched for actives.

Experiment: E. coli V3065 growth inhibition, primary screen, counter-screen for AddAB inhibitor project, absorbance, OD600 (AID 449728)
Conditions: 18 h, at 11.9 µM, hits give high values

SMILES | inhibition
COCCNC(=O)CN1C2CCC1CC(O)(c1cccnc1)C2 (stereo not given) | -3.36% (inactive)
O=[N+]([O-])c1cnc2ccc3ccccc3c2c1 | 53.1% (active)
O=c1[nH]c(=O)n(-c2ccc(F)cc2)c(O)c1C=NCCN1CCCCC1 | -0.49% (inactive)
Cc1ccc(-n2c(-c3ccc([N+](=O)[O-])cc3)nc3ccccc3c2=O)cc1 | -0.79% (inactive)
C/C(=N/O)c1ccc2ccc3ccccc3c2c1 | 1.2% (inactive)
